Among the test systems are EKVX NSCLC; SN12C renal; TK-10 renal; ACHN renal; CAKI-1 renal; A498 renal; CCRF-CEM leukemia; MOLT-4 leukemia; OVCAR-8 ovarian; OVCAR-5 ovarian; OVCAR-4 ovarian; SK-OV-3 ovarian; IGROV1 ovarian; OVCAR-3 ovarian; NCI/ADR-RES ovarian; UO-31 renal; SR leukemia; RPMI-8226 leukemia; HS 578T breast.
Holding throughout (assay): NCI-60 one-dose screen, 48 h (100 = growth as untreated, 0 = no growth, -100 = all killed)
Conditions in all cases: 10 µM unless noted

“And” between values parts separate entries of the source, which are not always exact repeats. Equal entries are not always repeated. This is part of a sample that, as a whole, favours compounds with a hit. Of some 83,000 tested, about 20% had one in any assay.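 Cell lines were cultured in 96-well plates, exposed to a single compound concentration, and assessed for percent growth 48 hours later.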 Unmarked numbers belong to inactive results. The source made the active and inactive calls. Rule for the calls: active = growth percent below 10; inactive = the rest.

As for `CCOc1ccc(-c2nc3ccc(-c4nc5ccc(N6CCN(C)CC6)cc5[nH]4)cc3[nH]2)cc1`, the growth was -75.5% (active) in the assay on EKVX NSCLC; -91.4% (active) in the assay on SN12C renal; -84.9% (active) in the assay on TK-10 renal; -33.8% (active) with ACHN renal; -43.8% (active) in the assay with CAKI-1 renal; -91.6% (active) with A498 renal. For the same compound, the growth with CCRF-CEM leukemia was 4.03% (active); with MOLT-4 leukemia, -60.5% (active); in the assay on OVCAR-8 ovarian, -38.2% (active); in the assay with OVCAR-5 ovarian, -45.8% (active); in the assay with OVCAR-4 ovarian it was -65.1% (active); in the assay with SK-OV-3 ovarian it was -93.7% (active). Also, the growth in the assay on IGROV1 ovarian was -82.9% (active); in the assay on OVCAR-3 ovarian, -100% (active); in the assay with NCI/ADR-RES ovarian, 61%.

`S=C(NCCNC(=S)[S][Sn]([c]1ccccc1)([c]1ccccc1)[c]1ccccc1)[S][Sn]([c]1ccccc1)([c]1ccccc1)[c]1ccccc1`: the growth in the assay on EKVX NSCLC was -91.4% (active); in the assay with SN12C renal, -79.7% (active); in the assay on UO-31 renal it was -100% (active); in the assay on ACHN renal, -100% (active); with CAKI-1 renal, -71.3% (active); with CCRF-CEM leukemia it was -35.3% (active). The growth in the assay on MOLT-4 leukemia is -32.8% (active); with SR leukemia it was 0.639% (active); in the assay with RPMI-8226 leukemia, -24% (active); in the assay with OVCAR-8 ovarian, -99.2% (active); with OVCAR-4 ovarian, -100% (active); in the assay on SK-OV-3 ovarian, -100% (active). Besides, the growth was -84.8% (active) in the assay on IGROV1 ovarian, -98.5% (active) in the assay with OVCAR-3 ovarian, -14.5% (active) in the assay with HS 578T breast and -64.5% (active) with NCI/ADR-RES ovarian.

On to `N#CSCc1c(Cl)cccc1Cl`, for which the growth in the assay with EKVX NSCLC was 103%; in the assay on SN12C renal, 93.3%; in the assay with ACHN renal, 49.9%; with CAKI-1 renal it was 47.7%; in the assay on A498 renal, 85.1%; with CCRF-CEM leukemia, 44.1%. For the same compound, the growth with MOLT-4 leukemia is 90.9%; in the assay with SR leukemia, 59.5%; in the assay on RPMI-8226 leukemia it was 47.7%; in the assay with OVCAR-5 ovarian, 106%; in the assay on OVCAR-4 ovarian, 35.2%; in the assay on SK-OV-3 ovarian it was 96.6%. For the same compound, the growth is 11.5% with IGROV1 ovarian, 4.78% (active) in the assay with OVCAR-3 ovarian, 80.6% in the assay on HS 578T breast and 95.4% in the assay with NCI/ADR-RES ovarian.

`Nc1ncnc2c1ncn2C1OC(CO)C(O)C1O` (configuration not stated): the growth in the assay with EKVX NSCLC was 116% and 88.3% and 105%; in the assay on SN12C renal, 103% and 90.3% and 97.5%; with ACHN renal, 111% and 84.1% and 98.9%; with CAKI-1 renal, 103% and 109% and 94.5%; in the assay with A498 renal it was 123% and 107% and 128%; in the assay on CCRF-CEM leukemia, 96.7% and 119% and 105%. Further, the growth in the assay with MOLT-4 leukemia was 102% and 111% and 109%; in the assay with SR leukemia, 98.7% and 21% and 87.3%; with OVCAR-8 ovarian, 93.5% and 56% and 105%; with OVCAR-4 ovarian it was 123% and 83.8% and 91.7%; in the assay with SK-OV-3 ovarian it was 104% and 100%; with IGROV1 ovarian, 109% and 104%. For the same compound, the growth was 116% and 89.8% and 108% in the assay with OVCAR-3 ovarian; 125% and 77.9% with HS 578T breast; 110% and 72% in the assay on NCI/ADR-RES ovarian.

Regarding `O=[N+]([O-])c1ccc(N=Nc2ccc(O)cc2O)cc1`, the growth in the assay with SN12C renal was 67.2%; in the assay with UO-31 renal it was 58.5%; in the assay with TK-10 renal, 77.9%; with ACHN renal, 55.5%; with CAKI-1 renal, 56%; with A498 renal it was 13.8%. The growth with CCRF-CEM leukemia was 33.2%; in the assay with MOLT-4 leukemia, 36.7%; in the assay with SR leukemia it was 16.6%; in the assay on RPMI-8226 leukemia, 43%; with OVCAR-8 ovarian, 61.9%; in the assay with OVCAR-5 ovarian it was 107%. Besides, the growth with OVCAR-4 ovarian is 48.4%; in the assay on SK-OV-3 ovarian, 87%; in the assay with IGROV1 ovarian, 76.5%; with OVCAR-3 ovarian, 54.8%; in the assay on HS 578T breast, 51.8%; in the assay on NCI/ADR-RES ovarian, 52.6%.

On to `O=C1C=CC(=O)N1C1c2ccccc2-c2ccccc21`, for which the growth was 105% in the assay on EKVX NSCLC; 94.2% with SN12C renal; 57.8% with ACHN renal; 55.7% in the assay with CAKI-1 renal; 93.8% with A498 renal; 30.4% with CCRF-CEM leukemia. Further, the growth is 33.8% with MOLT-4 leukemia; -26.9% (active) in the assay with SR leukemia; 109% with OVCAR-5 ovarian; 110% in the assay on OVCAR-4 ovarian; 96.5% in the assay with SK-OV-3 ovarian; 99.4% in the assay on IGROV1 ovarian. Also, the growth was 35.4% in the assay with OVCAR-3 ovarian and 100% in the assay on NCI/ADR-RES ovarian.

In the case of `N[C@H](C(=O)O)[C@@H]1CC(Cl)=NO1`, the growth in the assay with SN12C renal is 19.6% [20 µM]; in the assay with UO-31 renal it was 34.8% [20 µM]; in the assay with TK-10 renal it was 24.7% [20 µM]; with ACHN renal, 21.5% [20 µM]; in the assay with CAKI-1 renal, 18.3% [20 µM]; in the assay on A498 renal it was 13.6% [20 µM]. The growth in the assay with CCRF-CEM leukemia was 19% [20 µM]; in the assay with MOLT-4 leukemia, 23.5% [20 µM]; in the assay on SR leukemia, 21.2% [20 µM]; with RPMI-8226 leukemia it was 28.9% [20 µM]; in the assay on OVCAR-8 ovarian, 30.3% [20 µM]; in the assay with OVCAR-5 ovarian it was 28.4% [20 µM]. Besides, the growth in the assay with OVCAR-4 ovarian was 48.1% [20 µM]; in the assay with SK-OV-3 ovarian, 34.1% [20 µM]; with IGROV1 ovarian, 10.8% [20 µM]; with OVCAR-3 ovarian it was 32.4% [20 µM]; in the assay on HS 578T breast, 27.2% [20 µM]; with NCI/ADR-RES ovarian, 28.4% [20 µM].

Values taken from PubChem BioAssay (NCI).
